Potency and affinity values are given separately. The source made the active and inactive calls.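 How the source made its calls: active means dose curve could be fitted and remaining uptake under 40% of control at 33.3 µM; inactive means the rest.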

Chain of High affinity choline transporter 1 (Homo sapiens) (Q9GZV3 whole entry, looked up): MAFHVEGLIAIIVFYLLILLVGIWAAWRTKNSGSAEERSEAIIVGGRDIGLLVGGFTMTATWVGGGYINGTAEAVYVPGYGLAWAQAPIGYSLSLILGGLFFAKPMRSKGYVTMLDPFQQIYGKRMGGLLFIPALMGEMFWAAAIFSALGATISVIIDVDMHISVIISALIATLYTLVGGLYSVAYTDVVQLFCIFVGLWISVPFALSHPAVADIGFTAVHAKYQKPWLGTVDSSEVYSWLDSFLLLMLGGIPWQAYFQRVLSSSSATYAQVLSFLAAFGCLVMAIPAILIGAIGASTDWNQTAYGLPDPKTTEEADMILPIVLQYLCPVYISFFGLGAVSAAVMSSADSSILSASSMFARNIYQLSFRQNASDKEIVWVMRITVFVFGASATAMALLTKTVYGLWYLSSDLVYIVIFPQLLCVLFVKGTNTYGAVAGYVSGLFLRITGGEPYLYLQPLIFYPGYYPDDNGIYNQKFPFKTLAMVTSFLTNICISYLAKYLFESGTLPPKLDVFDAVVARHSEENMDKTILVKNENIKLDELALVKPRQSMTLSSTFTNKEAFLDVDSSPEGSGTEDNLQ

The experiment has as its target High affinity choline transporter 1 (Homo sapiens) (UniProt Q9GZV3). Kind of experiment: CHT inhibitors reducing choline uptake, dose response, orthogonal assay for CHT inhibitor project, cell-based, 3H-choline uptake, radioactive, HEK293 CHT LV-AA (AID 651756). The conditions noted are these: HEK293 CHT cells, scintillation; series mostly up to 33.3 µM.
For the compound `O=C(Nc1ccc(S(=O)(=O)Nc2ccccn2)cc1)c1ccc(Cl)cc1`, the outcome was inactive.

As to `O=C1CC(c2ccccc2)C(=O)N1c1ccc(S(=O)(=O)Nc2ccccn2)cc1` (stereo not drawn), the result was inactive.

On to `Cc1c(C(=O)Nc2ccc(S(=O)(=O)Nc3ccccn3)cc2)cccc1[N+](=O)[O-]`, for which the outcome was inactive.

As to `O=C1c2ccccc2C(=O)N1c1ccc(S(=O)(=O)Nc2ccccn2)cc1`, the result was inactive.

Regarding `Cc1cc(C)c(C(=O)Nc2ccc(S(=O)(=O)Nc3ccccc3)cc2)c(C)c1`, the outcome was inactive.

As for `O=C(Nc1ccc(S(=O)(=O)Nc2ccccn2)cc1)c1ccccc1-c1ccccc1`, the outcome was inactive.

`O=C(Nc1ccc(S(=O)(=O)Nc2ccccn2)cc1)c1cccc(C(F)(F)F)c1`: the result was inactive.

For `O=C(Nc1ccc(S(=O)(=O)Nc2ccccn2)cc1)c1cccc2ccccc12`, the outcome was inactive.

Take `O=C1C(c2ccccc2)C(c2ccccc2)C(=O)N1c1ccc(S(=O)(=O)Nc2ccccn2)cc1` (stereo not drawn): the result was inactive.

In the case of `Cc1cccc(C(=O)Nc2ccc(S(=O)(=O)Nc3ccccn3)cc2)c1C`, the outcome was inactive.

`COc1cc(C)ccc1C(=O)Nc1ccc(S(=O)(=O)Nc2ccccn2)cc1`: the outcome was inactive.

On to `O=C(Nc1ccc(S(=O)(=O)Nc2ccccn2)cc1)c1ccc2c(c1)CCCC2`, for which the result was inactive.

In the case of `O=C1CC2(CCCCC2)C(=O)N1c1ccc(S(=O)(=O)Nc2ccccn2)cc1`, the result was inactive.

With `Cc1cc(C)c(C(=O)Nc2ccc(S(=O)(=O)N(C)c3ccccn3)cc2)c(C)c1`, the outcome was inactive.

`Cc1ccc(C(=O)Nc2ccc(S(=O)(=O)Nc3ccccn3)cc2)cc1`: the outcome was inactive.

For `O=C(Nc1ccc(S(=O)(=O)Nc2ccccn2)cc1)c1cccc(Cl)c1`, the result was inactive.

Consider `O=C1c2ccc(Cl)cc2C(=O)N1c1ccc(S(=O)(=O)Nc2ccccn2)cc1`, for which the result was inactive.

As for `O=C(Nc1ccc(S(=O)(=O)Nc2ccccn2)cc1)c1ccc(C(F)(F)F)cc1`, the result was inactive.

For `O=C1c2cccc(Cl)c2C(=O)N1c1ccc(S(=O)(=O)Nc2ccccn2)cc1`, the result was inactive.

Consider `CC1(c2ccccc2)CC(=O)N(c2ccc(S(=O)(=O)Nc3ccccn3)cc2)C1=O` (stereo not drawn), for which the result was inactive.

Consider `Cc1cccc(C(=O)Nc2ccc(S(=O)(=O)Nc3ccccn3)cc2)c1`, for which the result was inactive.

In the case of `O=C(Nc1ccc(S(=O)(=O)Nc2ccccn2)cc1)c1cccc(-c2ccccc2)c1`, the outcome was inactive.

With `O=C(Nc1ccc(S(=O)(=O)Nc2ccccn2)cc1)c1ccc(Cc2ccccc2)cc1`, the result was inactive.

For `Cc1ccc(C(=O)Nc2ccc(S(=O)(=O)Nc3ccccn3)cc2)c(C)c1`, the result was inactive.

Regarding `Cc1ccc(C(=O)Nc2ccc(S(=O)(=O)Nc3ccccn3)cc2)c2ccccc12`, the result was inactive.

Regarding `Cc1ccccc1C(=O)Nc1ccc(S(=O)(=O)Nc2ccccn2)cc1`, the result was inactive.

For `O=C1c2cccc(F)c2C(=O)N1c1ccc(S(=O)(=O)Nc2ccccn2)cc1`, the result was inactive.

As to `Cc1cc(F)ccc1C(=O)Nc1ccc(S(=O)(=O)Nc2ccccn2)cc1`, the result was inactive.

For the origin of these results see PubChem BioAssay AID651756 (Johns Hopkins Ion Channel Center, 2012).
